# hNpr1 antagonist: Natriuretic polypeptide receptor (hNpr1) antagonism - Primary qHTS | Atrial natriuretic peptide receptor 1 (Homo sapiens), P16066 | HEK293 hNpr1 GloSensor cGMP, ANP-stimulated luminescence | Potency, µM (top dose mostly 46.3 µM), inactives show at the top dose activity change, negative = inhibition, actives largely listed as inhibitors | 76,000 tested, 1.6% active; calls by dose curve; further: nearly all actives have a fitted effect of over 60% in size
# Target sequence (P16066 whole entry, looked up): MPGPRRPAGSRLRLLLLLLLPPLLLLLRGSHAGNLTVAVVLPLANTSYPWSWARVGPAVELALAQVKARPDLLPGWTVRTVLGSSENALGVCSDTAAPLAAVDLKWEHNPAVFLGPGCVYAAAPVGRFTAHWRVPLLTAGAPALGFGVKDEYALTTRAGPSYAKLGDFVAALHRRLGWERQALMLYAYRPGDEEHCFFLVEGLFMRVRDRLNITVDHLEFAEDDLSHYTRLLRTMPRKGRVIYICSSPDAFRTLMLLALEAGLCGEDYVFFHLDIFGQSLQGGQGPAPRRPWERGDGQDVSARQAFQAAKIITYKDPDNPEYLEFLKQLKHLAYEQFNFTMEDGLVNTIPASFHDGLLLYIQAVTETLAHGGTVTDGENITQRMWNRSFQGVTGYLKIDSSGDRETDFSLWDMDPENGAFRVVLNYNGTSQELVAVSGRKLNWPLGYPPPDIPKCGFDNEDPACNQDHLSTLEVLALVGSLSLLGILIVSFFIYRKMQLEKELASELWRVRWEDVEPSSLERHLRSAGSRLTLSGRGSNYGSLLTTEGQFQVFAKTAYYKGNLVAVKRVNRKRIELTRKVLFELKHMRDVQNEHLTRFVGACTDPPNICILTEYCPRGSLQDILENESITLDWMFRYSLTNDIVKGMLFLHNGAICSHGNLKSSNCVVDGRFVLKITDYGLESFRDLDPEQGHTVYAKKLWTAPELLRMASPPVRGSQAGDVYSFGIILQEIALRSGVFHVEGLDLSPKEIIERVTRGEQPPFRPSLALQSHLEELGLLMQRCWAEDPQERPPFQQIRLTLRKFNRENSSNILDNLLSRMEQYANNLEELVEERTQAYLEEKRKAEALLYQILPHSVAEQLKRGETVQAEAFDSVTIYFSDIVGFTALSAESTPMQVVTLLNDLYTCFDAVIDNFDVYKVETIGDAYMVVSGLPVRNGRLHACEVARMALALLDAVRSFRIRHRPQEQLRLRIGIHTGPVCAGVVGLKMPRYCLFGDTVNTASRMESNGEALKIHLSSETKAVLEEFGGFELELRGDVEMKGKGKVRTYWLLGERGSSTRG
#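 Compound pre-incubated 30 min at room temperature on GloSensor-loaded HEK293 cells stably carrying hNpr1 and the pGS-40F cGMP biosensor. Stimulation uses hNppA at 0.1 nM final; luminescence is taken at baseline and 20 min post-agonist.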
# 3T3 cytotox: Cytotoxic Profiling in NIH 3T3 Cell Line of Diverse Libraries Using Quantitative High-Throughput Screening | NIH 3T3 viability, CellTiter-Glo ATP luminescence, 48-72 h | Potency, µM (series often up to 96.7 µM), inactives show top-dose activity change, negative = cytotoxicity, usual class: inhibitors | 94,000 tested, 4.3% active | AID 1345082, 2018; further: nearly all actives have a fitted effect of over 55% in size
#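 Mouse fibroblast NIH 3T3 cells, 400 per well, received compound via pintool and were incubated for 48 or 72 hr prior to CellTiter-Glo ATP luminescence measurement.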
# HEK cytotox: Cytotoxic Profiling in HEK 293 Cell Line of Diverse Libraries Using Quantitative High-Throughput Screening | HEK 293 viability, ATP luminescence (CellTiter-Glo), 48-72 h | Potency, µM (top dose mostly 115 µM), for the others: top-dose activity change, negative = cytotoxicity, hits mostly inhibitors | 94,000 tested, 6.6% active | AID 1345083, 2018; further: nearly all actives have a fitted effect of over 60% in size
#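 qHTS cytotoxicity; HEK 293, 250 cells/well; compound pinned; 48 or 72 hr, 37 degree Celsius, 5% CO2, 95% humidity; CellTiter-Glo, 10 min RT; luminescence (ATP).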
# Luciferase inh: Firefly luciferase inhibition profiling of diverse chemical library using quantitative high-throughput screening; Luciferin 4-monooxygenase (Photinus pyralis), P08659; purified P. pyralis luciferase, luminescence, biochemical; Potency, µM (top dose mostly 115 µM), hits mostly inhibitors; 76,000 tested, 2.5% active; AID 1347043, 2019; further: nearly all actives have a fitted effect of over 65% in size
#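 FLuc 10nM, D-luciferin 10uM, ATP 10uM, Mg acetate 10mM, Tris acetate pH 7.5, Tween/BSA; cpd qHTS; enzyme added last; CCD luminescence.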
# Numbers without * were called inactive; i = inactive; ? = inconclusive; · = no result shown; ! = repeats disagree; [ ] = remark or other dose. In the library only some 11% were active in any assay of this set; here they are far more common. Unless noted, the call rests on the fitted dose curve; in most records, active means well fitted curve in the direction sought with a large enough effect; inconclusive means small, poorly fitted or top-dose-only effect, or another doubt; inactive means no such curve, though single readings can be large; an effect the other way counts as inactive or inconclusive. On the % scale 0 is the no-effect control and ±100 the full control effect; potency means the concentration at half of the fitted maximal effect.
SMILES,hNpr1 antagonist,3T3 cytotox,HEK cytotox,Luciferase inh
COc1cccc(C(=O)N2CCC(N3C[C@H](O)C[C@H]3C(=O)N3CC=C(c4ccccc4)CC3)CC2)c1,-3.0%,-27.9%,79.4µM*,i
COc1cccc(-c2noc(COC(=O)C3=CN(C)S(=O)(=O)N=C3C)n2)c1,12.6µM*,?,?,?
CN1CC(=O)N(c2ccc(Cl)cc2)Cc2c(NC3CCCCC3)ncnc21,6.2%,?,?,i
CCC(=O)N1CCc2ccc(C(=O)NC3CC3)cc21,1.6%,4.3%,-5.4%,i
CN(C)C[C@@H]1CN(c2ncccn2)C[C@H]1NC(=O)c1cccc2[nH]ccc12,4.1%,-1.3%,-13.9%,i
CC(=O)Nc1nc2c(s1)C[C@@H]1[C@](C)(CO)[C@H](O)CC[C@@]1(C)[C@@H]2CC(=O)NC1CC1,-2.8%[70.6 µM],-18.4%[138 µM],-10.8%[172 µM],i
CN1c2cc(C(=O)Nc3cccc(OC(F)(F)F)c3)ccc2C(=O)N2CCCCC21 (stereo not drawn),?,?,17.8µM*,?
CC(=O)N(C1CC1)C1CCOC2(CCN(C(=O)CCCc3ccccc3)CC2)C1 (stereo not drawn),2.0%,-21.3%,?,28.2µM*
O=C(NCc1ccc(F)cc1F)c1cc2n(n1)CC(c1ccc(Cl)cc1)OC2 (stereo not drawn),?,?,?,i
O=C(Cc1c[nH]c2ncc(-c3ccccc3)cc12)Nc1ccc(Cl)cc1,?,?,?,i
Cc1nn(-c2ccccc2)c2c1C(C(C)C)N(C1CCN(C(=O)C3CCCC3)C1)C2=O (stereo not drawn),·,20µM*,?,·
O=C(c1ccc[nH]c1=O)N1CCC(n2cc(-c3nc(-c4ccccc4)no3)nn2)CC1,-14.3%,-28.5%,5.7%,?
COc1ccc(-c2cn3cc(C(=O)N4CCOCC4)nc3s2)cc1,·,?,63.1µM*,·
Cn1ncc2c(C(=O)NCc3ccccc3F)cc(-c3ccccc3C(F)(F)F)nc21,·,?,39.8µM*,·
CNCC(=O)N1C[C@@H](COc2cccnc2)[C@H](c2ccccn2)C1,2.3%,-7.1%,-5.6%,i
COc1cccc(N2C(=O)NC(=NC3CCCCC3)C23CCCN(Cc2ccsc2)C3)c1 (stereo not drawn),·,39.8µM*,?,·
COc1ccc(C)cc1NC(=O)Cn1cccc1-c1nc(-c2ccc3c(c2)OCO3)no1,-7.5%,39.8µM*,?,i
Cc1nc(-c2cccc(S(=O)(=O)N3C[C@@H](N)C[C@H]3C(=O)NC(C)C)c2)no1,2.0%,-3.4%,-21.0%,i
COc1ncccc1-c1nccc2c(=O)cc(N3CCOCC3)oc12,-3.9%[70.6 µM],50.1µM*,?,i
CC1=C[C@@H](CN)[C@H](C(C)C)C[C@H]1Cc1nc2ccc(Cl)cc2[nH]1,-12.2%[70.6 µM],44.7µM*,50.1µM*,i
CCN1c2cc(C(=O)Nc3ccc(C)cc3)ccc2C(=O)N2CCCCCC21 (stereo not drawn),-23.5%,?,39.8µM*,?
CC(C)CNc1ccc2c(n1)C(C)(C(=O)NCc1ccco1)CN(Cc1ccccc1)C2 (stereo not drawn),-16.8%[70.6 µM],39.8µM*,50.1µM*,i
COc1ncccc1-c1ncc2c(n1)OCCN(Cc1ccccc1)C2=O,-12.4%[70.6 µM],?,-34.8%[172 µM],i
COc1ccc(Cl)cc1C(=O)N1CCN(c2cc(-c3cccs3)[nH]n2)CC1,?,?,?,i
O=C(NCc1cccs1)C1CCCCN1Cc1ccc(-c2cccs2)cc1 (stereo not drawn),·,28.2µM*,31.6µM*,·
SMILES,hNpr1 antagonist,3T3 cytotox,HEK cytotox,Luciferase inh
COCCNC(=O)c1cc(C(C)(C)C)nc2c1cnn2C,·,-26.5%[138 µM],?,·
CCc1nc(-c2ccc(OC3CCN(S(=O)(=O)Cc4ccccc4)C3)cc2)no1 (stereo not drawn),?,?,44.7µM*,?
Cc1noc(C)c1-c1cc2cc(CN(C)C)oc2c(NCCc2ccccc2)n1,-4.0%[70.6 µM],44.7µM*,56.2µM*,i
O=C(NCCn1ccn2nc(-c3ccc(F)cc3)cc2c1=O)c1n[nH]c2c1CCCC2,?,?,?,0.398µM*
c1ccc(-c2nnc([C@H]3CCN(Cc4ccco4)C3)o2)cc1,-2.2%[70.6 µM],-8.3%[174 µM],?,50.1µM*
COCCNC(=O)c1coc(COc2ccc3c(c2)C(c2ccc(C)cc2)N(C(=O)C2CC2)CC3)n1 (stereo not drawn),2.0%,?,25.1µM*,i
Cc1cc(CN2CCC3(CC2)CCN(Cc2cscn2)CC3CO)on1 (stereo not drawn),1.5%,-3.8%,-5.1%,i
O=C(C1CCCC1)N1CCC(c2noc(-c3ccncc3)n2)C1 (stereo not drawn),-2.8%,-11.5%,2.3%,i
O=C1CC(c2ccccc2)N(Cc2cn[nH]c2-c2cccs2)CCCCCN1 (stereo not drawn),-0.7%,?,79.4µM*,i
CCc1nc2c(c(-c3ccc(Cl)cc3)n1)CN(Cc1ccc(F)cc1)CC2,1.2%,22.4µM*,44.7µM*,i
CCCC(=O)Nc1cc(-c2ccncc2)nn1-c1ccccc1,·,-35.2%[138 µM],-18.5%[172 µM],·
CCCCNC(=O)Cc1csc2nc(C)c(-c3cc(C)n(-c4ccc(F)cc4)n3)c(=O)n12,-0.2%,-5.3%,-5.7%,i
CN1CCN(c2ccc3ncc(Nc4ccc(Cl)c(C(F)(F)F)c4)n3n2)CC1,?,?,79.4µM*,i
COc1ccc(CN2C[C@H](O)C[C@H]2c2nc(-c3ccncc3)no2)cc1,-0.4%[70.6 µM],-10.9%[174 µM],?,i
O=C(Nc1ccccc1C(F)(F)F)N1CCCC1c1nncn1-c1ccccc1 (stereo not drawn),-0.6%,i,7.2%,i
Fc1ccc(-c2ccc3ncc(Nc4ccc5c(c4)OCCO5)n3n2)cc1,0.6%[70.6 µM],?,?,?
Cc1ccc(NC(=O)N2CCc3c(C(=O)NC(C)c4cccnc4)cccc32)cc1 (stereo not drawn),4.47µM*,?,?,0.398µM*
CC(C)Oc1ccc(CNC(=O)C2CCCCC(=O)N2Cc2ccccc2)cc1 (stereo not drawn),-28.9%,?,?,i
COc1ccc(Nc2ccnc(N3CCN(C(=O)c4ccccc4F)CC3)n2)cc1,·,35.5µM*,?,·
Cc1ccccc1N1Cc2c(NCCc3ccc(Cl)cc3)ncnc2N(C)CC1=O,-4.0%,?,?,i
N#Cc1ccc(CN2CC3(Cc4ccccc4C(=O)N3)C2)cc1,·,35.5µM*,?,·
COc1ccc(CN2C=C(C(=O)OCc3nc(C4CC4)no3)C(C)=NS2(=O)=O)cc1,-27.1%,?,?,i
CC1CCN(c2ncncc2-c2nc(-c3ccccc3)no2)CC1,2.2%,?,79.4µM*,?
Cn1nc(-c2ccncc2)cc1NC(=O)c1ccc(C(F)(F)F)cc1,·,?,11.2µM*,·
Cc1cc(C)c2c(CC(=O)N[C@@H]3CCOC[C@H]3Oc3ccccn3)coc2c1,4.5%,?,50.1µM*,i
COc1ccc(C(=O)N2CCCC2c2nc(CCOc3cccc(C)c3)no2)cn1 (stereo not drawn),-1.1%,-22.7%,?,i
Cc1ccc(N2C(=S)N[C@H]3[C@@H](O)[C@H](O)C[C@@H](C(=O)N4CCCCC4)[C@H]32)cc1,3.2%[70.6 µM],i,i,15.8µM*
CC(C)NC(=O)C[C@@H]1CCNC[C@@H]1Cc1cc(-c2ccc(C(C)(C)C)cc2)on1,3.7%[70.6 µM],35.5µM*,39.8µM*,i

# Screens as filed in PubChem BioAssay.
